Screening data from PubChem BioAssay.
Shown are actives, neighbours in structure and some others; about 8.9% of the full set was active somewhere.
M1 antag: M1 muscarinic receptor (rat) antagonism | B-score at 10 µM | P08482 | AID 628 | CHO-M1 cells, Fluo-4 calcium, ACh EC80 antagonist mode; hits give low values | 64,000 tested, 3.4% active;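 active means calcium fluorescence response, raw or row-and-column corrected B-score, differing from the plate sample mean either way at a set confidence level, mostly lower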
Target sequence (P08482 whole entry, looked up): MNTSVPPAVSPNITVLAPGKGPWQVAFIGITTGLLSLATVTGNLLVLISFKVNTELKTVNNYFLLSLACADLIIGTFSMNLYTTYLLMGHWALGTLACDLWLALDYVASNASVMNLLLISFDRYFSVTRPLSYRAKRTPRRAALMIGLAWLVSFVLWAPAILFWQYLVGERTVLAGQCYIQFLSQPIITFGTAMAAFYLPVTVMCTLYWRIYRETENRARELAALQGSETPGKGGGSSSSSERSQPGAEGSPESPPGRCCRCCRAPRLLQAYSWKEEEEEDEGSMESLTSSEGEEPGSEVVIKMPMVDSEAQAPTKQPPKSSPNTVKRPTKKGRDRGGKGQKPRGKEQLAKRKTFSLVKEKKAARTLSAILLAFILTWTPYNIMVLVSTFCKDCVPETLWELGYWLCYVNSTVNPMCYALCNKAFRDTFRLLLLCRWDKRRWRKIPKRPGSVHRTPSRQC
mHtt clearance: compounds clearing mutant huntingtin protein. HeLa Exon1htt(103Q)mCFP, aggregate imaging; zero = plate's median compound well. inhibition, % at 1.5 µM. 47,000 tested, 0.42% active. AID 853;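 active means inhibition of aggregate fluorescence above about 70%, also judged a hit by eye on the cell image, limit read from the data, passing the limit was not always enough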;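 further: cells exposed to compound for three days before fixation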
D1 allo mod: allosterically modulates the human D1 dopamine receptor; B-score at 10 µM; 58,000 tested, 5.9% active; AID 641; HEK293 D1, CRE-luciferase, dopamine EC30 potentiation; actives deviate in either direction;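 active means luminescence count or its row- and column-corrected plate score outside the 99.7% band of the plate's sample wells, on either side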
WNV protease inh: blocks West Nile virus NS2B-NS3 protease activity | P06935 | WNV NS2B-NS3 protease, fluorogenic substrate Ex360/Em465; hits give low values | z-score (test concentration not listed) | 65,000 tested, 0.18% active | AID 577; in the data active means z-score below about -3
M1 ag: agonists of M1 muscarinic receptor; 64,000 tested, 3% active; CHO-M1 cells, Fluo-4 calcium fluorescence, agonist mode; hits give high values; B-score at 10 µM;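 active means fluorescence rise, raw or as B-score row- and column-corrected plate score, outside the 99.7% band of its plate's samples, either direction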
Large screens that a line does not name were inactive.

N#Cc1cc2c(nc1SCC(=O)N1CCCCC1)CCCC2	none
O=C(NCc1cccs1)c1ccccc1C(=O)NCc1cccs1	none
CCOC(=O)N1CCc2c(sc(NC(=O)c3ccc(Cl)s3)c2C(N)=O)C1	M1 ag 5.26 (no result: mHtt clearance)
Cn1c(SCC(N)=O)nnc1C1CCN(C(=O)NC2CCCCC2)CC1	none (no result: mHtt clearance)
CCC1CCCCN1c1nc2c(c(=O)n(C)c(=O)n2C)n1CCSc1nc2ccccc2o1 (stereo not given)	M1 antag -0.712 (no result: mHtt clearance, D1 allo mod)
CCn1c(O)c(C=NCCN2CCOCC2)sc1=S	WNV protease inh -4.55 (no result: mHtt clearance)
COc1cc(Cn2c(=O)oc3ccc(C)cc32)ccc1OC(C)C	none (no result: mHtt clearance)
CC1CCN(C(=O)CSCC(=O)Nc2nc(-c3cccs3)cs2)CC1	none (no result: mHtt clearance)
COc1ccc(-n2c(SCC(N)=O)nc3sc4c(c3c2=O)CCN(C)C4)cc1	none (no result: mHtt clearance)
CCCCCCn1c(SCCC)nc2c1c(=O)[nH]c(=O)n2C	none (no result: mHtt clearance)
N#CC1=C(N)Oc2n[nH]c(-c3ccc(F)cc3)c2C1c1cccnc1 (stereo not given)	D1 allo mod 4.82 (no result: mHtt clearance)
CCOc1ccc(N=C2NC(=O)C(CC(=O)O)S2)cc1 (stereo not given)	none (no result: mHtt clearance, D1 allo mod)
Cc1cc(C(F)(F)F)nn1Cc1n[nH]c(=S)n1Cc1ccccc1	none (no result: M1 antag, D1 allo mod, WNV protease inh, M1 ag)
O=C(CCc1ccccc1)Nc1nc2n(n1)C(c1ccc(Cl)cc1)CC(=O)N2 (stereo not given)	WNV protease inh -3.35
Cc1ccccc1-n1nc(C)c2cc(C(=O)NCc3cccnc3)sc21	D1 allo mod -4.69
Cc1cc(C)nc(SCC(=O)Nn2cnnc2)n1	none (no result: mHtt clearance)
CN(C)C(=O)c1ccccc1-c1ccccc1	none (no result: mHtt clearance, D1 allo mod)
Cc1c(C(=O)N2CC(C)OC(C)C2)sc2nc(-c3ccc(F)cc3)cn12 (stereo not given)	D1 allo mod -3.01 (no result: mHtt clearance)
CC1(C)Cc2c(C#N)c(SCc3ccccc3)nc(N3CCOCC3)c2CO1	none
Cc1cc(C(=O)OCC(=O)N2c3ccccc3CC2C)c(C)o1 (stereo not given)	none (no result: mHtt clearance)
COc1ccc(-n2c(Cc3cccn3C)nnc2SCC(=O)Nc2nc(C)cs2)cc1	none (no result: mHtt clearance)
O=C(CCc1ccccc1)Nc1nc2n(n1)C(c1ccccc1)CC(=O)N2 (stereo not given)	none
O=C(Nc1nnc(-c2ccc(F)cc2)o1)c1ccco1	none (no result: mHtt clearance)
O=c1c2c(nc3n1CCCCC3)-c1ccccc1CC21CCCCC1	none (no result: M1 antag, D1 allo mod, WNV protease inh, M1 ag)
Cn1c(=O)n(C/C=C/c2ccccc2)c(=O)c2c1nc1n2CCCN1c1ccc(F)cc1	none (no result: mHtt clearance)
CCOCCc1nnc(NC(=O)CSc2ccccc2)s1	none
Cc1ccc(C)n1/N=C1/NC(=O)CS1	none
O=C(NC1CCC(NC(=O)C2CCCO2)CC1)C1CCCO1 (stereo not given)	none (no result: mHtt clearance)
O=C(NC1CCCCC1)n1c(=O)oc2ccc(Cl)cc21	none (no result: mHtt clearance)
O=C(c1ccc2nc(-c3ccco3)c(-c3ccco3)nc2c1)N1CCN(c2ccccc2)CC1	M1 ag 5.66 (no result: mHtt clearance, D1 allo mod)
COc1cccc(-c2nn(-c3ccccc3)cc2C(=O)NCC(=O)O)c1	none (no result: mHtt clearance)
COc1ccc(CCNC(=O)CSc2nnc(-c3ccc(F)cc3)o2)cc1OC	WNV protease inh -6.1
COc1ccc(S(=O)(=O)N(CC(=O)N2CCOCC2)Cc2ccccc2)cc1C	none (no result: M1 antag, D1 allo mod, WNV protease inh, M1 ag)
CCOC(=O)/C=C/S(=O)(=O)c1ccc(NC(C)=O)cc1	M1 antag 1.9
O=C(N1CCOCC1)C(F)(F)C(=O)N1CCOCC1	none (no result: D1 allo mod)
COc1ccc(NC(=O)c2ccco2)cc1NC(=O)c1ccc(Br)o1	M1 ag 8.87 (no result: D1 allo mod)
O=C(OCC1COc2ccccc2O1)c1c(F)cccc1F (stereo not given)	none
COc1ccccc1C1NC(=O)CS1 (stereo not given)	none (no result: mHtt clearance)
CCOC(=O)N=S(=O)(Oc1ccc([N+](=O)[O-])cc1)c1ccccc1 (stereo not given)	mHtt clearance 78.3 (no result: M1 antag, D1 allo mod, WNV protease inh, M1 ag)
Cn1cnc2c(sc3nc(N4CCOCC4)c4c(c32)CC(C)(C)OC4)c1=O	D1 allo mod 3.55 (no result: mHtt clearance)
CCOC(=O)c1nnc2cc(-c3ccc(Br)cc3)nn2c1C	none
O=C(Cc1cn2ccsc2n1)Nc1nc2c(s1)CN(Cc1ccccc1)CC2	none (no result: mHtt clearance)
O=C(COC(=O)Cc1ccsc1)NC1CCCCCC1	mHtt clearance 74.2
CCCCC(=O)Nc1ccc(C(=O)N2CCN(c3ccccc3OC)CC2)cc1	M1 antag 3.35
CCOc1ccc(N(CC(=O)N2CCN(c3ccccc3)CC2)S(=O)(=O)c2c(C)noc2C)cc1	none (no result: mHtt clearance)
CNC(=O)c1ccccc1NC(=O)c1cccc(S(=O)(=O)N2CCC(C)CC2)c1	D1 allo mod -3.73 (no result: mHtt clearance)
FC(F)(F)C1CC(c2cccs2)Nc2ncnn21 (stereo not given)	none
O=C(Cn1c(=O)c2c(ncn2C2CCCC2)n(Cc2ccccc2)c1=O)N1CCc2ccccc21	D1 allo mod -4.79
Cc1ccc(NC(=O)c2cc(-c3cccc(O)c3)on2)cc1C	none
Fc1ccc(-c2nnc(NC3=NCCCCC3)o2)cc1	D1 allo mod -6.59 (no result: mHtt clearance)
NC(=O)c1ccccc1N/C=C/C(=O)c1ccccc1	D1 allo mod -2.52 (no result: mHtt clearance)
COc1cccc(NC(=O)CSc2nc3c(c(-c4ccco4)c2C#N)CCCC3)c1	M1 ag -2.62 (no result: mHtt clearance)
CCN1CCN(Cc2ccc3c(c2)Cc2ccccc2-3)CC1	M1 antag -3.55 (no result: mHtt clearance)
c1csc(-c2ncc3ccccn23)c1	D1 allo mod -3.8
COc1ccc(-c2nnc3ccc(SCC(N)=O)nn23)cc1OC	none
Cc1ccc2c(CSc3nc4ccccc4c(=O)n3CCCO)cc(=O)oc2c1	M1 ag 9.98 (no result: mHtt clearance)
N#Cc1ccc2ccn(CC(=O)NCc3ccccc3)c2c1	none (no result: mHtt clearance)
Cc1nnc(SCCn2c(N3CC(C)CC(C)C3)nc3c2c(=O)[nH]c(=O)n3C)s1 (stereo not given)	none (no result: mHtt clearance)
CCN1CCC2(CC1)C(C#N)=C(N)Oc1c2sc2nc(C)cc(C)c12	none (no result: mHtt clearance)
CN1CCN(c2c(F)cc3c(=O)c(C(=O)O)cn4c3c2SCC4)CC1	none (no result: mHtt clearance)
CCc1sc(NS(C)(=O)=O)nc1-c1ccccc1	none (no result: mHtt clearance)
S=C(c1ccc(-c2ccccc2Cl)o1)N1CCOCC1	M1 antag 1.08 (no result: mHtt clearance)
CN1C(=S)SC(/[N+]([O-])=C\c2ccco2)C1(C)C (stereo not given)	D1 allo mod -5.78 (no result: mHtt clearance)
CCN(CC)C(=O)c1sc2nc(-c3cccs3)cc(-c3cccs3)c2c1N	M1 ag 14.6 (no result: mHtt clearance)
Cc1c(-n2cc(C(=O)O)c(=O)c3cc(F)c(N4CCCC4)c(F)c32)c(=O)n(-c2ccccc2)n1C	D1 allo mod 2.69 (no result: mHtt clearance)
Cc1ccc(S(=O)(=O)N(C)Cc2ccc(-c3nnc4n3CCC4)cc2)cc1	M1 antag 2.59
Cn1c(=O)c2c(ncn2CC(=O)Nc2cc(Cl)c(Cl)cc2Cl)n(C)c1=O	none (no result: mHtt clearance, D1 allo mod)
CCCCOC(=O)c1[nH]c2c(c1C)C(=O)CC(c1cc(OC)c(OC)c(OC)c1)C2 (stereo not given)	D1 allo mod -3.41 (no result: mHtt clearance)
CCOc1ccc2cc(C#N)c(SCC(=O)N3CCCC3)nc2c1	none
Cn1nnc2cc(C(=O)N3CCN(c4ccccc4)CC3)ccc21	mHtt clearance 79.6 (no result: D1 allo mod)
